Test results reported in ChEMBL document CHEMBL3988442, “University of Dundee, Small-Polar-MMV Screening Library” (2021).
Among all 48,000 compounds or so, about 13,000 (27%) showed an effect of 50% or more. The list shows a part of the results.

What follows are molecules tested on Wolbachia pipientis (assay: Anti-Wolbachia Cell-Based Screen). Details: 5 µM.
Type: functional
Set-up: scale not given: in the data most compounds retested in dose-response had high values

Going from Cc1cccc(CN2CC3(CCN(Cc4ccco4)CC3)OCC2=O)n1.O=C(O)C(F)(F)F.O=C(O)C(F)(F)F to Cc1cccc(CN2CC3(CCN(Cc4ccoc4)CC3)OCC2=O)n1.O=C(O)C(F)(F)F.O=C(O)C(F)(F)F, the “Percent Effect” value rises from 121.1% to 122.8%.

First: O=C(O)C(F)(F)F.O=C1COC2(CCN(Cc3ccoc3)CC2)CN1CCn1cccn1
Second: O=C(O)C(F)(F)F.O=C1COC2(CCN(Cc3ccco3)CC2)CN1CCn1cccn1
The “Percent Effect” value of the first is lower: 2.726% for the first, 4.018% for the second.

Compared with O=C(O)C(F)(F)F.O=C(c1ccco1)N1C[C@H]2CCCN(CC3CCOCC3)[C@H]2C1, NC(=O)Cc1ccc(NC(=O)C2CCOCC2)cc1 is higher in “Percent Effect” value: -19.49% for the first, -3.616% for the second.

First: COCCNC(=O)[C@H]1CN(Cc2scnc2C)C[C@H]2OCC[C@@H]12.O=C(O)C(F)(F)F.O=C(O)C(F)(F)F
Second: NC(=O)N1CCc2cc(C(=O)O)c(-c3ccsc3)nc2CC1.O=C(O)C(F)(F)F
The “Percent Effect” value of the first is higher: -9.051% for the first, -21.16% for the second.

Compared with COc1cccc(-c2ncc(CN3CC[C@H]4CC[C@@H](C3)N4)s2)c1, Cc1nc(CN(C)C2CCN(Cc3cnc(C)s3)C2)no1 (configuration not stated) is higher in “Percent Effect” value: -2.167% for the first, 106.5% for the second.

Going from O=c1[nH]c(-c2ccc(F)c(F)c2)nc2c1CCNC2 to CC(C)NC(=O)Nc1ccc(-c2nc3c([nH]2)CCNC3)cc1, the “Percent Effect” value rises from -21.65% to 8.53%.

First: CCc1cnc(CN2CCC(N(C)Cc3noc(C)n3)C2)o1 (configuration not stated)
Second: CCOc1nnc(CN2CCC(N(C)Cc3noc(C)n3)C2)s1 (configuration not stated)
The “Percent Effect” value of the first is higher: 97.22% for the first, 5.667% for the second.

Compared with CC(=O)N(Cc1noc(C)n1)C1CCN(Cc2cnc(C)s2)C1 (configuration not stated), CC(=O)N(Cc1noc(C)n1)C1CCN(Cc2ncc(C(C)C)o2)C1 (configuration not stated) is higher in “Percent Effect” value: 83.55% for the first, 142.1% for the second.

First: Cc1nc(CN(C)C2CCN(Cc3ccc(Cl)s3)C2)no1 (configuration not stated)
Second: Cc1nc(CN2CCCC(N(C)Cc3cnc(C)s3)C2)no1 (configuration not stated)
The “Percent Effect” value of the first is higher: 99.87% for the first, 2.952% for the second.

First: Cc1nc(CN2CCCC(N(C)Cc3nnsc3Cl)C2)no1 (configuration not stated)
Second: CC(=O)N(Cc1ncc(C(C)C)o1)C1CCN(Cc2ncc[nH]2)C1 (configuration not stated)
The “Percent Effect” value of the first is lower: -2.376% for the first, 11.04% for the second.

Compared with Cc1cc(CNC(=O)Nc2cc(F)cc(N3CCCC3)c2)no1, CCC(C)NC(=O)Nc1ccc(CN2CCOC2=O)cc1 (configuration not stated) is higher in “Percent Effect” value: -57.71% for the first, 17.46% for the second.

Going from Cc1cccc(C(C)(C)CNC(=O)CN(C)S(=O)(=O)c2cccnc2)c1 to CS(=O)(=O)c1cccc2c1CCCN2C(=O)Cc1cccc(F)c1, the “Percent Effect” value rises from 4.775% to 14.6%.

Going from CC(O)CN(CC(=O)NC1CCCCC1)c1ccccc1 (configuration not stated) to Cc1ccc(CN2C[C@@H](C(=O)O)[C@H](c3ccccn3)C2)o1, the “Percent Effect” value rises from -11.54% to 12.21%.

Compared with CC(C)(C)c1ncc2c(n1)CN(C(=O)c1ccc(-c3nc[nH]n3)cc1)C2, CCc1cnc(C)nc1N1CCN(Cc2ccc(-c3cc[nH]n3)o2)CC1 is lower in “Percent Effect” value: -2.467% for the first, -14.59% for the second.

First: CCc1ccc(C(=O)N2CCN(Cc3ccc(F)cc3)CC2)s1
Second: NCCN1C(=O)CC[C@H]2CN(Cc3ccc4occc4c3)CC[C@H]21
The “Percent Effect” value of the first is lower: -10.91% for the first, -1.233% for the second.

Compared with CC(C)(C)Cc1nnc(NCc2ccsc2)o1, CCc1nc(C)ncc1C(=O)N1CC(=O)N(C)c2ccccc21 is higher in “Percent Effect” value: -6.79% for the first, -0.2346% for the second.

Going from CC(=O)N(Cc1ncc(C(C)C)o1)C1CCN(Cc2nccn2C)C1 (configuration not stated) to Cc1ccnc(C2CN(Cc3ccc(-c4ccccc4C(=O)O)o3)C2)n1, the “Percent Effect” value rises from -4.268% to 103.2%.

First: CCNC(=O)C(C)NC(=O)Nc1ccccc1Cl (configuration not stated)
Second: CCNC(=O)Cc1ccc(NC(=O)NC(CC)CC)cc1
The “Percent Effect” value of the first is lower: -14.58% for the first, 3.76% for the second.

First: CCC1(c2ccc(NS(=O)(=O)c3cccs3)cc2)CCC(=O)NC1=O (configuration not stated)
Second: CCC1(c2ccc(NS(=O)(=O)N(C)C)cc2)CCC(=O)NC1=O (configuration not stated)
The “Percent Effect” value of the first is lower: 2.702% for the first, 138.3% for the second.

Compared with CN(C)S(=O)(=O)Nc1ccc(-n2nncc2C(F)(F)F)cc1, CC(C)NC(=O)Nc1ccc(CS(C)(=O)=O)cc1 is higher in “Percent Effect” value: -14.8% for the first, 125.1% for the second.

Going from CC(C)C(C)NC(=O)Nc1ccc(CC(N)=O)cc1 (configuration not stated) to CC(C)C(C)NC(=O)Nc1ccc(CS(=O)(=O)C(C)C)cc1 (configuration not stated), the “Percent Effect” value rises from 98.71% to 98.92%.

Compared with CC(C)C(C)NC(=O)Nc1cccn(C)c1=O (configuration not stated), CC(CO)NC(=O)Nc1ccc(CC#N)cc1 (configuration not stated) is lower in “Percent Effect” value: 14.72% for the first, -17.07% for the second.

First: Cc1occc1CNC(=O)N(CCCO)C1CCc2ccccc21 (configuration not stated)
Second: CCNC(=O)[C@@H]1C[C@@H](N)CN1Cc1ccc(-c2ccccc2C#N)o1
The “Percent Effect” value of the first is higher: -0.08809% for the first, -0.5053% for the second.

First: CCC(CO)N(Cc1ccccn1)C(=O)c1ncccc1C (configuration not stated)
Second: Cc1nccc(C2CN(Cc3ccc(-c4ccccc4C(=O)O)o3)C2)n1
The “Percent Effect” value of the first is lower: -0.3576% for the first, 137.2% for the second.

Compared with Cc1ccc(CN2CCC3(CCC3NS(=O)(=O)c3ccccc3)CC2)o1.O=C(O)C(F)(F)F (configuration not stated), Nc1nccc(C2CN(Cc3ccc(-c4ccccc4C(=O)O)o3)C2)n1 is higher in “Percent Effect” value: -9.512% for the first, 91.52% for the second.

Going from CCNC(=O)[C@@H]1C[C@H](N)CN1Cc1ccc(-c2ccccc2C#N)o1 to C1CN(c2nc(C3CC3)ns2)CCS1, the “Percent Effect” value falls from 18.83% to 2.674%.
